Where “and” joins values, the source holds several entries; their conditions need not be identical. Equal entries are not always repeated. Inconclusive results are not listed. Calls of active or inactive are those of the source. Unless noted, calls come from the whole dose curve; as a rule, active = well fitted curve in the direction sought with a large enough effect; inconclusive = small, poorly fitted or top-dose-only effect, or another doubt; inactive = no such curve, though single readings can be large; an effect the other way counts as inactive or inconclusive.
What was measured:
[1] = P-glycoprotein substrates identified in KB-8-5-11 adenocarcinoma cell line, qHTS therapeutic library screen (AID 1346987); note: nearly all actives have a fitted effect of over 65% in size
Summary of the method: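 Compounds are pinned in dose-response onto KB-8-5-11 cells (500 cells/well, colchicine-free medium) and left 72 h at 37 degree C. CellTiter-Glo luminescence then yields AC50 values.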

[2] = Natriuretic polypeptide receptor (hNpr1) antagonism - Pilot counterscreen GloSensor control cell line (AID 1347045; calls by dose curve; note: series mostly up to about 38 µM)
Summary of the method: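 Control counterscreen: luciferase cGMP-biosensor HEK293 cells (no Npr1) received compound for 30 min at room temperature after GloSensor substrate loading. Luminescence was measured before and 20 min after soluble guanylyl cyclase activation by 50 uM nitroprusside.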

[3] = biological target: Atrial natriuretic peptide receptor 1 (Homo sapiens) (UniProt P16066); experiment: Natriuretic polypeptide receptor (hNpr1) antagonism - Pilot screen (AID 1347049; calls by dose curve;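 note: agonist-evoked cGMP luminescence read 20 min after hNppA addition; series mostly up to about 58 µM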)
Summary of the method: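 cGMP-sensor HEK293/hNpr1 cells, 1500/well, plated overnight at 37C. 2% GloSensor reagent, 2 h RT. Compound (23 nL pin transfer) 30 min RT, baseline luminescence pre-read. 0.1 nM hNppA, 20 min RT, post-read.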

[4] = biological target: Atrial natriuretic peptide receptor 2 (Homo sapiens) (UniProt P20594); experiment: Natriuretic polypeptide receptor (hNpr2) antagonism - Pilot subtype selectivity assay (AID 1347050; calls by dose curve)
Summary of the method: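 Luminescence from a genetically encoded cGMP luciferase biosensor in hNpr2-expressing HEK293 cells is read before and 20 min after adding 1 nM hNppC. Test compounds, in interplate 1:5 titrations, are added 30-50 min ahead of the agonist.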

[5] = NS1 protein of Zika virus - qHTS assay to identify small molecule inhibitors in human HEK 293 cells (AID 1347053); note: series mostly up to about 46 µM; nearly all actives have a fitted effect of over 55% in size
Summary of the method: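 Read-out is a two-antibody TR-FRET for ZIKV NS1, normalized between uninfected cells and infected cells. Compound added 1 h before MR766 infection at MOI 0.5; human HEK 293 cells incubated 24 h, 37 C.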

[6] = biological target: T1, Tyrosine-protein phosphatase non-receptor type substrate 1 (Homo sapiens) + Leukocyte surface antigen CD47 (Homo sapiens) (UniProt P78324+Q08722); experiment: CD47-SIRPalpha protein protein interaction - LANCE assay qHTS validation (AID 1347057; active = well fitted curve in the direction sought with a large enough effect in the signal ratio, with a control signal flat, not every such curve was filed as active; the % refers to the signal ratio; note: series mostly up to about 38 µM)
Summary of the method: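 Inhibition of soluble CD47/SIRPalpha ectodomain association by titrated compounds, measured as 665/615 nm time-resolved FRET ratio after sequential 30 min room-temperature incubations.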

[7] = biological target: T1, Tyrosine-protein phosphatase non-receptor type substrate 1 (Homo sapiens) + Leukocyte surface antigen CD47 (Homo sapiens); experiment: CD47-SIRPalpha protein protein interaction - Alpha assay qHTS validation (AID 1347059);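 note: bead proximity luminescence from CD47 binding SIRPalpha after compound preincubation with SIRPalpha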
Summary of the method: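 SIRPalpha-biotin 25 nM + cpd, 30 min RT, dark; add CD47-His 12.5 nM, 30 min; add Ni-NTA/SAV beads 10 ug/mL, 30 min; AlphaScreen. Buffer PBS pH 7.4 + 0.05% IGEPAL CA-630. Non-biotinylated SIRPalpha as control inhibitor.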

[8] = biological target: Parathyroid hormone/parathyroid hormone-related peptide receptor (Homo sapiens) (UniProt Q03431); experiment: qHTS for PTHR1 Agonists: Optimization Screen against the NCGC LOPAC library (AID 1347079);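 note: GloSensor cAMP luminescence in HEK-293 GP2 cells expressing human PTHR1 with IBMX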
Summary of the method: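 HEK-293 GP2 cells, PTHR1 + GloSensor cAMP; 3000 cells/well, o/n. Luciferin + IBMX 0.5mM each (stock), 1 hr 37C. Cpd titration, 1 hr 37C. Lum after 15 min RT. Ctrl M-PTH(1-15) top 10uM.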

[9] = qHTS for Inhibitors of the Functional Ribonucleoprotein Complex (vRNP) of Lassa (LASV) Arenavirus: LASV Primary Screen - GLuc reporter signal (AID 1347082; calls by dose curve; tested in HEK293 reporter line; note: series mostly up to about 57 µM; nearly all actives have a fitted effect of over 60% in size)
[10] = qHTS for Inhibitors of the Functional Ribonucleoprotein Complex (vRNP) of Lassa (LASV) Arenavirus: Viability assay - alamar blue signal for LASV Primary Screen (AID 1347083; calls by dose curve; tested in HEK293 reporter line; note: series mostly up to about 57 µM; nearly all actives have a fitted effect of over 80% in size)
[11] = qHTS for Inhibitors of the Functional Ribonucleoprotein Complex (vRNP) of Lymphocytic Choriomeningitis Arenaviruses (LCMV): Viability assay - alamar blue signal for LCMV Primary Screen (AID 1347085; calls by dose curve; tested in HEK293 reporter line; note: series mostly up to about 57 µM; nearly all actives have a fitted effect of over 80% in size)
[12] = biological target: Nucleoprotein (Lymphocytic choriomeningitis virus (strain Armstrong)) (UniProt P09992); experiment: qHTS for Inhibitors of the Functional Ribonucleoprotein Complex (vRNP) of Lymphocytic Choriomeningitis Arenaviruses (LCMV): LCMV Primary Screen - GLuc reporter signal (AID 1347086; calls by dose curve; note: series mostly up to about 57 µM; nearly all actives have a fitted effect of over 70% in size)
[13] = qHTS of pediatric cancer cell lines to identify multiple opportunities for drug repurposing: Primary screen for TC32 cells (AID 1347089); note: nearly all actives have a fitted effect of over 60% in size
Summary of the method: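 Luminescent ATP read-out (CellTiter-Glo) of metabolically active TC32 cells after 48 h exposure. Concentration-response curves came from 11-point (MIPE, 0.78 nM–46 µM) or 8-point (NPC, 0.59 nM–46 µM) primary titrations; follow-up used 11 points.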

[14] = qHTS of pediatric cancer cell lines to identify multiple opportunities for drug repurposing: Primary screen for DAOY cells (AID 1347090); note: series mostly up to about 46 µM; nearly all actives have a fitted effect of over 55% in size
Summary of the method: (§1)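 Viability measured as metabolically active cells via CellTiter-Glo luminescence following 48 hours of compound exposure, 11-point dilutions in confirmatory testing. 500-1,000 cells/well plated 5 hours before dosing; controls were DMSO and 2.3 µM bortezomib.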

[15] = qHTS of pediatric cancer cell lines to identify multiple opportunities for drug repurposing: Primary screen for SJ-GBM2 cells (AID 1347091)
Summary of the method: as §1

[16] = qHTS of pediatric cancer cell lines to identify multiple opportunities for drug repurposing: Primary screen for A673 cells (AID 1347092); note: nearly all actives have a fitted effect of over 45% in size
Summary of the method: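 Cell viability of A673 measured by CellTiter-Glo ATP luminescence after 48 hours compound exposure. Dilution series spanned 0.78 nM to 46 µM (MIPE, 11-point) or 0.59 nM to 46 µM (NPC, 8-point); bortezomib 2.3 uM positive control.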

[17] = qHTS of pediatric cancer cell lines to identify multiple opportunities for drug repurposing: Primary screen for SK-N-MC cells (AID 1347093); note: potency is the fitted concentration of half-maximal effect
Summary of the method: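 Metabolically active cells were quantified by ATP-dependent luminescence (CellTiter-Glo, 15 min at room temperature) following 48 h treatment. Cells had been plated at 500-1,000 per well and settled for 5 h beforehand.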

[18] = qHTS of pediatric cancer cell lines to identify multiple opportunities for drug repurposing: Primary screen for BT-37 cells (AID 1347094); note: series mostly up to about 57 µM
Summary of the method: (§2)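 CRCs from 8- or 11-point titrations (lowest final 0.59 nM NPC, 0.78 nM MIPE). Cell viability: CellTiter-Glo after 48 h incubation, 15 min room-temperature development, luminescence imaging.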

[19] = qHTS of pediatric cancer cell lines to identify multiple opportunities for drug repurposing: Primary screen for U-2 OS cells (AID 1347096); note: nearly all actives have a fitted effect of over 50% in size
Summary of the method: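 Viability after 48 h compound treatment at 37C, 500-1,000 cells/well, read as ATP luminescence with CellTiter-Glo. Primary screens used 11-point (MIPE, 0.78 nM-46 µM) or 8-point (NPC, 0.59 nM-46 µM) final concentrations; follow-up screens used 11-point dilutions.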

[20] = qHTS of pediatric cancer cell lines to identify multiple opportunities for drug repurposing: Primary screen for NB-EBc1 cells (AID 1347095)
Summary of the method: as §2

Measured: Potency

Sequence of Parathyroid hormone/parathyroid hormone-related peptide receptor (Homo sapiens) (Q03431 whole entry, looked up): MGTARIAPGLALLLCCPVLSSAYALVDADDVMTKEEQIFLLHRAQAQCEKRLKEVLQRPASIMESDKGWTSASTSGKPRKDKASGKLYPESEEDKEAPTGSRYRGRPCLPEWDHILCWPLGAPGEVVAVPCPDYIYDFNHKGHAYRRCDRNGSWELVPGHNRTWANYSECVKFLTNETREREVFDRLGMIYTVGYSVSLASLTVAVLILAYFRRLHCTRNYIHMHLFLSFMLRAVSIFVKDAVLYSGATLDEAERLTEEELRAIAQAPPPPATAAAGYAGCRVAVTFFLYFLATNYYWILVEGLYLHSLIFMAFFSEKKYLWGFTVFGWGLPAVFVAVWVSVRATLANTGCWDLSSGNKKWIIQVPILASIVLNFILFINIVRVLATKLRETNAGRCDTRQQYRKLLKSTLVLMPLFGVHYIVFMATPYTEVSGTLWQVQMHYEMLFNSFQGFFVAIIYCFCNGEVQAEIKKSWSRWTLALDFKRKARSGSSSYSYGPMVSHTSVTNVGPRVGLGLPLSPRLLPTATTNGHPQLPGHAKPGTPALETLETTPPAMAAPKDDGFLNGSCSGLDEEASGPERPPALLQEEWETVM
Sequence of Nucleoprotein (Lymphocytic choriomeningitis virus (strain Armstrong)) (P09992 whole entry, looked up): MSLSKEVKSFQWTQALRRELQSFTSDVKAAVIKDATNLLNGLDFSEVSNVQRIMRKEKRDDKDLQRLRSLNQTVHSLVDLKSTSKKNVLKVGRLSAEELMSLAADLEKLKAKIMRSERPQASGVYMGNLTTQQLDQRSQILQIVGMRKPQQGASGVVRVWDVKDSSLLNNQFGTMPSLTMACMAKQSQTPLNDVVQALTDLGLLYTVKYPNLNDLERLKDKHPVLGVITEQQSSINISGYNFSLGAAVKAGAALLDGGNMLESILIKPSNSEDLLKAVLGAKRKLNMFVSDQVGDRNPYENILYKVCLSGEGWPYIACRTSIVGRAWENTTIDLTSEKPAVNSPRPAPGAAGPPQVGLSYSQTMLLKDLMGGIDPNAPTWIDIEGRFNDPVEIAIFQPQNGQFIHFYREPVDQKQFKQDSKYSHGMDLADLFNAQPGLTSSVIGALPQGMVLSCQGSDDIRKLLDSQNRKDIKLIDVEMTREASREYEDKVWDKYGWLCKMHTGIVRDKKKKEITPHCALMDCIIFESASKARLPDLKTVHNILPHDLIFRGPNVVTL
T1 sequence (P78324 whole entry, looked up, the tested form may be a part): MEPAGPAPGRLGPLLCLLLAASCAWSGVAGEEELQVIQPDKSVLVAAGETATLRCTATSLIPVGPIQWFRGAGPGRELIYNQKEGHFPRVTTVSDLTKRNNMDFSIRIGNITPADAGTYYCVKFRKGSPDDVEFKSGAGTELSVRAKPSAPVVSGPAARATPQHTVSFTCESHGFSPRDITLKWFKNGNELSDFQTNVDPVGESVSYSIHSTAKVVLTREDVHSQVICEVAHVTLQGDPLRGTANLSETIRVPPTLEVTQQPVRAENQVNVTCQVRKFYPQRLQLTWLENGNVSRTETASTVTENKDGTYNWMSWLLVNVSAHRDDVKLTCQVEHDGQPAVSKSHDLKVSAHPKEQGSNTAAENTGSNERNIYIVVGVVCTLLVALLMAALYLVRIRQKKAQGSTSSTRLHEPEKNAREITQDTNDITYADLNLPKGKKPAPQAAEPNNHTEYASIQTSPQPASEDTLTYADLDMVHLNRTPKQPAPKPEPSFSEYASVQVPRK
T1 sequence (Q08722 whole entry, looked up, the tested form may be a part): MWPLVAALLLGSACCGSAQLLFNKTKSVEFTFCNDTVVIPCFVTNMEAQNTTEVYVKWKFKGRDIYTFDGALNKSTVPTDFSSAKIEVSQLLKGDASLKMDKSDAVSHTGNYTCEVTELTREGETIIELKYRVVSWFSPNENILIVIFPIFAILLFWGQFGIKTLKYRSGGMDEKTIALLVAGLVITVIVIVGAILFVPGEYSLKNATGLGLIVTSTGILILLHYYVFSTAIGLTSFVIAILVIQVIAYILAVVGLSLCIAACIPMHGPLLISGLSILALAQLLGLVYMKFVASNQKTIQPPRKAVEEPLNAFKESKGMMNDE
Sequence of Atrial natriuretic peptide receptor 1 (Homo sapiens) (P16066 whole entry, looked up): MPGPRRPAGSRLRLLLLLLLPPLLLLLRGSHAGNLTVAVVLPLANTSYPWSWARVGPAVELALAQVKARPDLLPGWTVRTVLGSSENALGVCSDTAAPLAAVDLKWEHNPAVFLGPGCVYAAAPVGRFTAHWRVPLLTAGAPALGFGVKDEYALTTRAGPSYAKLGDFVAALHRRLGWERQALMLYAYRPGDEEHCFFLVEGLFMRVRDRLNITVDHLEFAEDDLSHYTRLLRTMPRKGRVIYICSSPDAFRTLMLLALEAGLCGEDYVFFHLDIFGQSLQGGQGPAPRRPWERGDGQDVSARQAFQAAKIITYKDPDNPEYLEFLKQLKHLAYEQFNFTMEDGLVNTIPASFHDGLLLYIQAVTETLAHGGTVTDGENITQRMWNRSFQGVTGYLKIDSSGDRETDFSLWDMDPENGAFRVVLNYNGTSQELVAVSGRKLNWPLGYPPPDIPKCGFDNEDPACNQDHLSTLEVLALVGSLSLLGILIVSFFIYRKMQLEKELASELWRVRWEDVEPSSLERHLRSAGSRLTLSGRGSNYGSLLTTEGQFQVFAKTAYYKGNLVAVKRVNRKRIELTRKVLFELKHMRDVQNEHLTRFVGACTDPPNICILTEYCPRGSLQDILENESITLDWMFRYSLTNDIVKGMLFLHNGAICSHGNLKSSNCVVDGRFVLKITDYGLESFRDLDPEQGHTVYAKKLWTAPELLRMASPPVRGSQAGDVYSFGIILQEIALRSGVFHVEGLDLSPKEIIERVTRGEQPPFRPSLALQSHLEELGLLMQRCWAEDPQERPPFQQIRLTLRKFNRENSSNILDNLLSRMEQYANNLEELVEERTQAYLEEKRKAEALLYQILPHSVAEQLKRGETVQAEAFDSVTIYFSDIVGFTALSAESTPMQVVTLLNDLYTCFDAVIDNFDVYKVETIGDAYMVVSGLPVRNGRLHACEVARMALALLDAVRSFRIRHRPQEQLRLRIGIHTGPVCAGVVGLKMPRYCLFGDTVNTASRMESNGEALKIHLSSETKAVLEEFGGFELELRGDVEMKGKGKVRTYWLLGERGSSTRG
Sequence of Atrial natriuretic peptide receptor 2 (Homo sapiens) (P20594 whole entry, looked up): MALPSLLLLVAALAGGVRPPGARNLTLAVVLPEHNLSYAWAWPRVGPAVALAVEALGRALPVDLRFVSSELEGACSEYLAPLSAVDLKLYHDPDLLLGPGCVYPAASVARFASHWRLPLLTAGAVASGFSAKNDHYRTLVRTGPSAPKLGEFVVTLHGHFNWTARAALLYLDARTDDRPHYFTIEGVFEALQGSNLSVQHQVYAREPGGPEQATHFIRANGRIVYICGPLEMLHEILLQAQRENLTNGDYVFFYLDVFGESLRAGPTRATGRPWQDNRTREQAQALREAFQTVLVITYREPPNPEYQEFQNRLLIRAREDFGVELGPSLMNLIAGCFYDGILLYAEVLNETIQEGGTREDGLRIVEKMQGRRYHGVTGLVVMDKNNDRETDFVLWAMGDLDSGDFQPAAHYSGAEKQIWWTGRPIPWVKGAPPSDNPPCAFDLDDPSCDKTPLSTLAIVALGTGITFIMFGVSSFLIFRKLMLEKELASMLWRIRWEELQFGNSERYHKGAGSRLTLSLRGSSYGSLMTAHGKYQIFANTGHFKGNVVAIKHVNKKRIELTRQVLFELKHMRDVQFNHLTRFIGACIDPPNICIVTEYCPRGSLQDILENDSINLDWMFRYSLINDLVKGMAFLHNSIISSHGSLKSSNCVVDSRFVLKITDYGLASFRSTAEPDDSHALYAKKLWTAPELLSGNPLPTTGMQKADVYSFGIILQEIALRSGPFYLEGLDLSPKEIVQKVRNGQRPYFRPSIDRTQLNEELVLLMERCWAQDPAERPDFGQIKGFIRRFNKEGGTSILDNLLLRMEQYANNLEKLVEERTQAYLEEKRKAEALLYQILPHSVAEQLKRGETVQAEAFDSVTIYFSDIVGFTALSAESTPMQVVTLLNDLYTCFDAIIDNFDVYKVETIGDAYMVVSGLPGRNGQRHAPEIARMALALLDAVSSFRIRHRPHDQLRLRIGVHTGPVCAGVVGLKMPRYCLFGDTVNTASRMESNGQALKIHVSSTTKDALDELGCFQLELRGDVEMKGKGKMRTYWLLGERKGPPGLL

O=c1[nH]oc2c1CCNC2
not listed: [20]
inactive: all other assays above

C=CCC1([C@H](C)CCC)C(=O)NC(=O)NC1=O
not listed: [2] | [3] | [4] | [6] | [7] | [8] | [19]
inactive: all other assays above

CN1C(=O)CC(=O)N(c2ccccc2)c2cc(Cl)ccc21
inactive: [1]

COC(=O)[C@@H](N)CCCN/C(N)=N/[N+](=O)[O-]
not listed: [2] | [3] | [4] | [6] | [7] | [8] | [19] | [20]
inactive: all other assays above

NNc1ccccc1
not listed: [2] | [3] | [4] | [6] | [7] | [8] | [19]
inactive: all other assays above

CCC1(c2ccc(N)cc2)CCC(=O)NC1=O (stereo unspecified)
not listed: [15]
inactive: all other assays above

CC(NC(C)(C)C)C(=O)c1cccc(Cl)c1 (stereo unspecified)
active: [17] 1.1 nM and 29.6 µM
inactive: all other assays above

CC(C)c1cccc(C(C)C)c1O
inactive: all assays above

Nc1ccccc1
not listed: [2] | [3] | [4] | [6] | [7] | [8] | [19]
inactive: all other assays above

CCCC(C)(COC(N)=O)COC(N)=O
inactive: [1]

Source: PubChem BioAssay (NCATS)
